Measurements taken from the OligoGym collection.

These sequences were tested against CDC34 (assay: pooled miR-30 sensor sort-seq; sequence = guide strand). Conditions: shRNA.
Note: reference of the scale not given here.

Sequence | sensor-assay potency score (higher = more potent)
TTGAGCTCCAGCAGCAGCGCCT | -0.656
ATGATGTCTGTGTACTCCCGAT | -1.21
TCATCGTCCCCGAAGCAGCTGT | -0.635
TCCACTTCCTGTACATCACGGA | -0.313
TTGGTCTTCACGCAGTACTCGG | -1.15
TGGTCTTCACGCAGTACTCGGC | -1.2
TAGATCGCCCTCGTCCACCAGT | -0.743
TCGTCGTAGAAGAGGTCTGAGC | -1.59
TTCCTGTACATCACGGAGGCGT | -0.234
TTAGGGTGCCACATCTTGGTCA | -0.421
TCGTCCACCAGTGTCACGCGGA | -0.898
TTGGTCAGGAACCGAAAGGCTG | -0.731
TAGTCGTCGTAGAAGAGGTCTG | -0.479
TAGGGTGCCACATCTTGGTCAG | 0.104
TGTCTGTGTACTCCCGATCCTT | -1.06
TCGTAGAAGAGGTCTGAGCCCT | -0.356
TAGTCGATGGGGAACTTGAGGC | -1.23
TAGAAGAGGTCTGAGCCCTCGT | -0.00353
TTCCACTTCCTGTACATCACGG | -0.553
TAGTAGTCGTCGTAGAAGAGGT | -0.785
ACACTCAGGAGAATGGTCCTGA | 0.312
TCGTAGTAGTCGTCGTAGAAGA | -1.53
TTGCTCTCTTTCCACTTCCTGT | -0.991
TCCTCGTAGTAGTCGTCGTAGA | -1.72

What follows are sequences tested against CDC42BPB in the same assay as above. Conditions: shRNA.

Sequence | sensor-assay potency score (higher = more potent)
TTTCCTTGGACAACACTGGAGG | -0.765
TTCGATTTCTTCATTTAGCTTT | 0.598
TTGAAGTAGATCAAGCGTGGAG | 0.0489
TTTGATTTTGGAAATCTCTTGC | 0.44
TTTAATGTCTCTGTGCACGTAA | 0.422
TCATCTTCAAACATGATCCAAA | -0.68
TTTGATTTCTTTATCTCGGTTT | 0.716
TAGAGCATCTCATACATGCAGA | -0.774
TTCTGAATCATGCACCTCCTTC | -0.418
TACTATTCTCTTAAGGTCCTAG | -0.0384
TTTCACTTCTAGCACATGGGAG | -0.202
TTATTTCAAAGTCTTCTCGATG | -1.07

What follows are sequences tested against CDC42SE1 in the same assay as above. Conditions: shRNA.

Sequence | sensor-assay potency score (higher = more potent)
TTCTCTTCTTCTTCGGCTGGGG | -0.102
TTGCTCCATGGCCTATCTCGGT | -1.82
TTGGATCTCATCTGCTCCTGAA | -0.616
